# HTR5A ag: HTR5A agonism, opioid heterodimer counter-screen. P47898. HTR5A agonist assay, luminescence, cell-based. activation, % at 9.3 µM. 340,000 compounds, 0.61% hits; in the data active = activation mostly above about 9.5%, no sharp cut-off; inactive = mostly below about 7.6%;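 note: 0% = cells with vehicle only and 100% = reference agonist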
# Target sequence (P47898 whole entry, looked up): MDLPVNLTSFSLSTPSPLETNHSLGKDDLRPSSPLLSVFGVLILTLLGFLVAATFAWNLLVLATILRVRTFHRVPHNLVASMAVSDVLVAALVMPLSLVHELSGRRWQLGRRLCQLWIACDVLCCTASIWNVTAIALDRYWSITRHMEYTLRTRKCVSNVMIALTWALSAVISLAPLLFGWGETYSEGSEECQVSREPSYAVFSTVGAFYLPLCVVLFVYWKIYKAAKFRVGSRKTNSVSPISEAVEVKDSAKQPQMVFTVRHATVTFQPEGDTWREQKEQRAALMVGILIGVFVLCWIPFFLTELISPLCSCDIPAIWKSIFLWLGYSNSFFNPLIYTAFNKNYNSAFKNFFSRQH
# HTR5A inv ctr: HTR5A inverse agonism, opioid heterodimer counter-screen | P47898 | HTR5A cell line, luminescence | inhibition, % at 9.3 µM | 340,000 compounds, 0.083% hits | AID 504634; in the data active = inhibition mostly above about 23%, no sharp cut-off; inactive = mostly below about 18%;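 note: 0% = cells with DMSO and 100% = no-cell wells with DMSO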
# MOR-DOR inv ag: mu-delta opioid heterodimer inverse agonism; P35372+P41143; AID 504357; cell-based MOR-DOR heterodimer luminescence; 340,000 compounds, 0.21% hits; inhibition, % at 9.3 µM; in the data active = inhibition above about 22%, passing the limit was not always enough;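 note: 0% = cells with DMSO and 100% = wells without cells with DMSO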
# OPRM1-OPRD1 ag: agonists of human mu-delta opioid receptor heterodimerization | P35372+P41143 | cells, OPRM1-OPRD1 heterodimerization, luminescence | activation, % at 9.3 µM | 340,000 compounds, 0.3% hits | AID 504326; in the data active = activation above about 18%;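 note: 0% = vehicle-treated cells and 100% = reference agonist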
# OPRM1-D1 inv cf: OPRM1-OPRD1 heterodimer inverse agonism, confirmation. shares compounds with MOR-DOR inv ag. cells expressing OPRM1/OPRD1 heterodimer, luminescence. inhibition, % at 9.3 µM. 580 compounds, 20% hits; in the data active = inhibition above about 32%;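 note: 0% = cells with DMSO and 100% = wells lacking cells with DMSO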
# HTR5A inv ctr2: HTR5A inverse agonism, opioid heterodimer counter-screen; HTR5A-expressing cells, luminescence; shares compounds with MOR-DOR inv ag; 580 tested, under 10 active; inhibition, % at 9.3 µM; AID 504914; call rule not given here;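 note: 0% = cells with DMSO and 100% = no-cell wells with DMSO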
# Active calls of the source: *; i = inactive; / = no result shown. Hits are enriched below; roughly 1.1% of the tested compounds scored in any of these assays.
SMILES,HTR5A ag,HTR5A inv ctr,MOR-DOR inv ag,OPRM1-OPRD1 ag,OPRM1-D1 inv cf,HTR5A inv ctr2
CCCc1c(NC(=O)Nc2ccc(F)cc2)cnn1-c1ccc(Cl)cc1,9.3,-13.9,-20.6,3.9,/,/
O=C(CN1C(=O)C2C3C=CC(C3)C2C1=O)OCC(=O)c1ccc(Cl)c([N+](=O)[O-])c1 (stereo not drawn),-8.4,21.2,77.9*,-14.1,83.8*,19.0
Cc1ccc2oc(/N=C(\N)NC(=O)C(C)(C)C)nc2c1,-9.4,14.2,44.6*,-8.7,18.8,-10.8
O=C1Nc2ccccc2C1=Nc1ccc(F)cc1,-2.8,10.9,59.2*,-10.7,23.5,4.2
CC1COC(=O)C(NNc2ccc(Cl)c(Cl)c2)=N1 (stereo not drawn),10.3,-28.7,30.4*,-5.7,12.6,1.7
COc1ccc(N2CCN(C(=O)CCCOc3cc(=O)n(C)c4ccccc34)CC2)cc1,-6.4,16.6,33.6*,-6.8,-0.9,-3.5
CC(=O)OCC1(C)CN(c2ccccc2)N(C(=O)c2ccc(C(C)(C)C)cc2)C1=O (stereo not drawn),-6.0,3.2,23.1*,-3.2,-5.8,-232.3
CC(=O)Nc1ccc(C(=O)OCC(=O)c2ccc(S(=O)(=O)N3CCCCC3)cc2)cc1,-3.2,-8.0,-18.2,3.4,/,/
COCCn1c(SCC(=O)Nc2nnc(C)s2)nnc1-c1ccco1,1.3,-3.6,6.7,-1.2,/,/
CC(C#N)Sc1nc2ccccc2c(=O)n1-c1ccccc1 (stereo not drawn),1.0,-4.6,20.0,-3.5,/,/
Cc1ccc(/C=C/c2nnc(-c3cccs3)o2)cc1,-5.5,12.8,-32.6,5.5,/,/
O=C(CN1C(=O)C2C3CC(C(Br)C3Br)C2C1=O)OCC(=O)c1cccc([N+](=O)[O-])c1 (stereo not drawn),-6.5,17.7,60.9*,-12.1,37.8*,14.3
NS(=O)(=O)c1ccc(CNS(=O)(=O)c2ccc3ccccc3c2)cc1,-4.6,4.8,20.6,-3.7,/,/
O=C(NC(=S)Nc1ccccc1O)c1cccnc1,-2.6,9.9,34.8*,-6.9,22.5,-9.0
CCOCC(=O)Nc1cc(S(=O)(=O)N2CCOCC2)ccc1N1CCCCC1,1.5,-19.6,-8.4,1.5,/,/
N#CC(C#N)=C1C=CC=CN1/C(=C\c1ccccc1Cl)C(=O)c1ccccc1,1.9,23.2,35.1*,-6.6,17.6,15.9
CC1CN(c2ccccc2)NC1=O (stereo not drawn),-6.0,15.3,47.8*,-10.4,-254.9,-28.8
CCN(C(=O)COC(=O)c1c(-c2ccccc2)noc1C)C1CCS(=O)(=O)C1 (stereo not drawn),-1.4,8.5,15.9,-2.6,/,/
CSc1nnc(C)c(/C=C/NOCc2ccc(Cl)cc2)n1,-1.1,15.5,43.8*,-8.5,-95.5,2.4
Cc1ccc(N(C(=O)c2ccco2)C2C=CS(=O)(=O)C2)cc1 (stereo not drawn),0.6,-1.7,20.5,-4.1,/,/
O=C1Nc2ccccc2/C1=N/c1sc2c(c1C(=O)NCCc1ccccc1)CCCC2,2.3,-23.6,33.5*,-5.8,20.9,14.1
Cc1ccccc1NC(=O)Cc1nc(COC(=O)C(C)C)cs1,1.8,8.4,12.3,-2.2,/,/
CCN(CC)CCOC(=O)/C=C/c1ccccc1,0.5,-11.8,14.2,-2.7,/,/
Cc1cc(C)c(C(=O)CC2(O)C(=O)Nc3ccccc32)cc1C (stereo not drawn),-8.7,22.0,2.5,-0.4,/,/
CCCNC(=O)C(Cc1ccccc1)NC(=O)c1ccccc1 (stereo not drawn),-2.7,4.0,10.7,-2.3,/,/
SMILES,HTR5A ag,HTR5A inv ctr,MOR-DOR inv ag,OPRM1-OPRD1 ag,OPRM1-D1 inv cf,HTR5A inv ctr2
CC(C)[N+]1(C)[C@@H]2CC[C@@H]1CC(OC(=O)C(CO)c1ccccc1)C2 (stereo partly drawn),3.4,-12.2,10.1,-1.9,/,/
CCOc1ccc(CNC23CN4CN(CN(C4)C2)C3)cc1,2.1,-5.4,15.7*,-2.5,28.3,9.3
NN=C1C(=O)c2cccc3cccc1c23,-3.9,15.1,57.2*,-11.4,-98.4,-0.7
Cn1nnc(NC(=S)NC(=O)c2cccc3ccccc23)n1,-1.1,4.7,40.8*,-7.7,9.3,3.4
Cn1nc(C(F)(F)F)c(C(=O)Nc2ccc(F)cc2)c1Cl,3.1,-8.6,11.7,-2.2,/,/
CCCCCC(O)(c1ccc(OCC)cc1)C(CN1CCOCC1)c1ccccc1 (stereo not drawn),-2.3,8.6,-19.5,4.1,/,/
O=C(Cc1ccccc1)NCc1ccc2c(c1)OCO2,-1.6,13.1,6.9,-1.2,/,/
Cc1ccc(NC(=S)NCCc2ccccc2)c(C)c1,3.3,3.8,9.5,-2.0,/,/
N#Cc1c(N)nc(SCC(=O)C23CC4CC(CC(C4)C2)C3)c(C#N)c1-c1ccc(Cl)cc1,6.8,-17.6,-0.3,0.1,/,/
O=[N+]([O-])c1cccc(/C=N/NS(=O)(=O)c2ccccc2)c1,-0.5,-10.9,38.4*,-7.5,21.0,0.1
Cc1ccc(S(=O)(=O)/N=C2\C=C(NS(=O)(=O)c3ccccc3)C(=O)c3ccccc32)c(C)c1,-6.2,22.4,29.7*,-5.7,-6.8,-5.5

# Screening data (PubChem)
